Source: PubChem BioAssay AID1259343 (VanderVen Lab, College of Veterinary Medicine, Cornell …, 2017)
In all, about 6,200 compounds went through this assay and about 2,900 (47%) were called active. Rule as the data show it: active = inhibition above about 50%; inactive = the rest. So high a share suggests a set chosen from earlier hits. The list shows a part of the results.

assay: Mycobacterium tuberculosis growth inhibition, primary screen (AID 1259343); details: inhibition: at 10 µM, active compounds read high; outcome: 10 uM

Row | Structure (SMILES) | inhibition
1 | Cc1nc(Cl)sc1S(=O)(=O)NCC(C)c1ccccc1 (configuration not stated) | 24.9% (inactive)
2 | CC(C)c1cc(C(=O)NCc2nc(Cc3cccs3)no2)n(C)n1 | 13.7% (inactive)
3 | Cc1ccc(CN(C)Cc2nc(-c3ccc4c(c3)OCO4)no2)o1 | 90.8% (active)
4 | C(=NNc1ccccc1)c1cnn(-c2ccccc2)c1 | 94.4% (active)
5 | CC(C)(C)N=C1NN=C(c2c[nH]c3ccccc23)CS1 | -10% (inactive)
6 | Cc1ccc(-c2nnc(SCc3c(C)noc3C)o2)cc1 | 79% (active)
7 | O=C(Cc1cc(-c2ccc(F)cc2F)on1)NCCc1ccccc1 | 93.5% (active)
8 | CCCCc1ccc(NC2=NC(C)(C)CS2)cc1 | 89.8% (active)
9 | O=C(O)c1cncnc1/C=C/c1ccccc1Br | 3.04% (inactive)
10 | CCc1c(C)nc(-n2nc(C)cc2NC(=O)Cc2ccc(OC)c(OC)c2)[nH]c1=O | 101% (active)
11 | O=c1ccc(-c2ccc(F)cc2)nn1Cc1ccccc1F | 33.9% (inactive)
12 | Cc1cc(OCC2CN(C(=O)Cc3ccc4c(c3)OCO4)CCO2)ccc1Cl (configuration not stated) | 65.7% (active)
13 | Cc1noc(C)c1CN1CCN2C=C(C(=O)Nc3ccc(-n4cccc4)cc3)OC2=NC1=O | 30.7% (inactive)
14 | Cc1ccc2nc(-c3cccc(N)c3C)oc2c1 | 42.1% (inactive)
15 | O=C(CSc1nn(-c2ccc(F)cc2)c(=S)s1)Nc1cc(F)ccc1F | -1.19% (inactive)
16 | OCC1(CCc2ccccc2)CCCN(c2ncnc3sccc23)C1 (configuration not stated) | 22.8% (inactive)
17 | COc1cccc(F)c1OCc1nc(CC2CC2)no1 | -44.2% (inactive)
18 | COc1ccc(C(=O)N2CCCC(C(=O)c3ccc(-c4ccccc4)c(F)c3)C2)o1 (configuration not stated) | inactive
19 | O=c1ccc([N+](=O)[O-])ccc1Nc1ccccn1 | 82.3% (active)
20 | Cc1ccccc1C1CCCN(Cc2nc(CC3CC3)no2)C1 (configuration not stated) | 17% (inactive)
21 | Cc1ccc(COc2ccc3c(C4CC4)noc3n2)cc1F | 94.2% (active)
22 | Oc1ccccc1CN1CCCC(Nc2cccc(F)c2)C1 (configuration not stated) | 72.9% (active)
23 | O=c1[nH]cc(F)c(=O)[nH]1 | 67.9% (active)
24 | CCOC(=O)N1CCN(C(=O)CSc2cc(-c3ccccc3)ncn2)CC1 | 93.6% (active)
25 | Cc1cccc(OCCN(C)C(=O)/C=C/c2ccc3c(c2)OCO3)c1 | 34.9% (inactive)
26 | O=C(N1CCC(Cc2ccc(-c3ccccc3)cc2)CC1)C(F)(F)C(F)F | 39.3% (inactive)

Row | Structure (SMILES) | inhibition
27 | CCCCCNC(=O)N1CC2C3CCC(C3)C21 (configuration not stated) | 28.6% (inactive)
28 | COc1cccc(CC2(C(=O)O)CCN(c3ccc(Cl)cn3)CC2)c1 | 90.8% (active)
29 | CCCCCCCCNC(=O)c1ccc(Br)o1 | 74.9% (active)
30 | CNS(=O)(=O)c1ccc(C(=O)N2CCc3ccccc32)o1 | 89.9% (active)
31 | O=C1c2cccc3cccc(c23)N1S(=O)(=O)c1ccc(Cl)cc1 | -5.06% (inactive)
32 | CC(=NNS(=O)(=O)c1ccc(Br)cc1)c1ccc(Cl)s1 | 29.9% (inactive)
33 | COc1ccc2c(CC(=O)Nc3nc(CN4CCCCC4)cs3)coc2c1 | 26.5% (inactive)
34 | Fc1ccc(-c2cnc(CSc3nnnn3C3CC3)o2)cc1 | 8.58% (inactive)
35 | CC[C@@H](C(=O)[C@@H](C)[C@@H](O)[C@H](C)[C@@H]1O[C@@H]([C@@H](CC)C(=O)O)CC[C@@H]1C)[C@H]1OC2(C=C[C@@H](O)[C@]3(CC[C@@](C)([C@H]4CC[C@](O)(CC)[C@H](C)O4)O3)O2)[C@H](C)C[C@@H]1C (some centres not stated) | 100% (active)
36 | C(=C\c1ccccc1)/CSc1n[nH]c(-c2cccnc2)n1 | 96.6% (active)
37 | COCCN=c1scc(-c2ccco2)n1N=Cc1cc(Br)c(O)c(OC)c1 | 15.7% (inactive)
38 | CCOC(=O)c1c(C)c(C(=O)NC2CC(C)CC(C)(C)C2)c(C)n1CC (configuration not stated) | 93.8% (active)
39 | O=[N+]([O-])c1cnc(Nc2ccc(Cl)cc2)c([N+](=O)[O-])c1 | 58.3% (active)
40 | O=C(NC(=S)Nc1cccc(C(F)(F)F)c1)c1ccc(Br)o1 | -5.04% (inactive)
41 | O=c1c(Cl)c(NCC2CCC2)cnn1-c1ccc(Cl)cc1 | 58% (active)
42 | Cc1ccccc1Cn1nc(-c2ccccc2)ccc1=O | -7.28% (inactive)
43 | Cc1ccc(CNc2nccn(-c3cc(C)cc(C)c3)c2=O)cc1 | 53.9% (active)
44 | N#CC(=Cc1ccc2c(c1)OCCO2)C(=O)Nc1ccc(SC(F)F)cc1 | 84.4% (active)
45 | O=C(COn1nnc2ccc(C(F)(F)F)cc21)NC12CC3CC(CC(C3)C1)C2 | 21.7% (inactive)
46 | Cc1sc(NC(=O)C2CC2)c(C(=O)N2CCc3ccccc32)c1C | -6.91% (inactive)
47 | CC1CCN(C(=S)NC2CC3CCC2C3)CC1 (configuration not stated) | 67.5% (active)
48 | c1ccc(-c2cc(CSc3nnnn3C3CC3)no2)cc1 | 84.1% (active)
49 | C(=Nc1ccc(C23CC4CC(CC(C4)C2)C3)cc1)c1cccnc1 | 7.01% (inactive)
50 | CCN(CC)C(=O)COC(=O)c1cc(-c2cc(C)sc2C)nc2onc(C)c12 | -34.1% (inactive)
51 | CCOc1ccc(-c2ccc(=O)n(Cc3ccc(F)cc3)n2)cc1 | 90.8% (active)
52 | Brc1ccc(OCc2nnc(-c3cccs3)o2)cc1 | 42.8% (inactive)

Row | Structure (SMILES) | inhibition
53 | COc1ccc(-c2cc(C(=O)NCCN3CCCCC3)nc3c(-c4ccccc4)c(C)nn23)cc1 | 38.1% (inactive)
54 | N#Cc1ncn(CC(=O)Nc2ccc(OC(F)F)c(Cl)c2)n1 | 73.2% (active)
55 | CN(C)c1nc(N)nc(Cn2nc(-c3ccc(F)cc3)oc2=O)n1 | 91.8% (active)
56 | COC(=O)C1=C(C)N(C)C(=O)C12c1ccccc1-c1oc(N)nc12 (configuration not stated) | 58.3% (active)
57 | O=C(Cc1cc(-c2ccc(F)cc2)on1)N1CCCc2ccccc21 | 56.2% (active)
58 | CC1CCc2c(sc3nc[nH]c(=S)c23)C1 (configuration not stated) | 2.8% (inactive)
59 | c1ccc(Nc2ccc(OCc3nn[nH]n3)cc2)cc1 | 10.5% (inactive)
60 | CN1CCN(Cn2nc(-c3ccc4c(c3)OCO4)oc2=S)CC1 | 86.7% (active)
61 | C=CCc1c(C)nc2c(-c3ccccc3)cnn2c1NCCOC | 17.5% (inactive)
62 | CN(C)C(=O)n1nnnc1Cc1ccc(-c2ccccc2)cc1 | 39.2% (inactive)
63 | C#CCN(CC=C)Cc1nc(-c2ccc(OCC)cc2)oc1C | -15.4% (inactive)
64 | Cc1ccc(C(=O)N=c2sccn2Cc2ccc(C(=O)NC(C)c3ccccc3)cc2)cc1 (configuration not stated) | -8.44% (inactive)
65 | Cc1ccc(CNC(=O)N(C)Cc2cccs2)cc1F | 74.8% (active)
66 | CC(C)CCn1c(N2CCCCC2)nc2c1c(=O)n(C)c(=O)n2C | -32.3% (inactive)
67 | COc1c(-c2coc3cc4c(cc3c2=O)CC(OC(C)=O)C(C)(C)O4)ccc2c1C=CC(C)(C)O2 (configuration not stated) | 77.7% (active)
68 | Cc1nccc(-c2ccc(NC(=O)/C=C/c3csc(C)n3)cc2)n1 | 86.2% (active)
69 | NCCOCc1ccc(-c2cc3ccccc3o2)cc1 | 15.6% (inactive)
70 | Cc1cc(N2CCCC2)ccc1NC(=O)CCl | 1.87% (inactive)
71 | CC1(C)CC(C=Cc2cccs2)=Nc2ccccc2S1 | -37.6% (inactive)
72 | O=c1[nH]c(CN2CCN(c3ccccc3F)CC2)nc2ccsc12 | 13.7% (inactive)
73 | CC1CCc2nc(C(C#N)=Cc3cccs3)sc2C1 (configuration not stated) | -38.8% (inactive)
74 | CC(C(=O)O)c1ccc2c(c1)[nH]c1ccc(Cl)cc12 (configuration not stated) | 86% (active)
75 | Cc1cccc(C(=O)NCCn2ncccc2=O)c1 | 97.8% (active)
76 | C=C(C)CSc1n[nH]c(=S)s1 | 58.8% (active)
77 | COc1cccc2c1OCCCN(Cc1nc(Cc3ccccc3Cl)no1)C2 | 14.3% (inactive)
78 | CCC1(C)Oc2ccccc2C2CC(c3ccccc3)=NN21 (configuration not stated) | -17% (inactive)

Row | Structure (SMILES) | inhibition
79 | COc1cccc(OCCCCOc2ccc3ccccc3c2)c1 | 78.5% (active)
80 | CC(C)(C)n1nc(C2CC2)cc1C(=O)NCC1Cc2ccccc2O1 (configuration not stated) | -7.17% (inactive)
81 | COc1ccc(-c2oncc2-c2ccccc2)c(O)c1 | -29.6% (inactive)
82 | N#Cc1cccc(CN2CCN3C(C(=O)Nc4ccc(-n5cccn5)cc4)=COC3=NC2=O)c1 | 85.8% (active)
83 | O=C1c2ccccc2S(=O)(=O)N1c1ccc(Cl)cc1 | 60.5% (active)
84 | CN(Cc1ccsc1)C(=O)c1cccc2c(=O)c3ccccc3[nH]c12 | 43.6% (inactive)
85 | C=CCc1ccccc1OCCn1cnc2ccccc21 | 57% (active)
86 | Nc1cccc2c(Oc3ccc([N+](=O)[O-])cc3)cccc12 | 68.4% (active)
87 | COc1ccccc1OCCCN1C(=O)C2(OCCCO2)c2ccccc21 | 40.7% (inactive)
88 | Cc1cccc(-n2ncc3c(=O)[nH]c(-n4nc(C)cc4N)nc32)c1 | 102% (active)
89 | N#Cc1ccccc1CNc1ccc(Br)cc1F | -19.6% (inactive)
90 | CN(CCCCCCCCCCN(C)C(=O)Oc1cccc([N+](C)(C)C)c1)C(=O)Oc1cccc([N+](C)(C)C)c1 | 49.3% (inactive)
91 | Cc1ccc(C2=CCN(C(=O)CNC(=O)C3CCCCC3)CC2)cc1 | 93.1% (active)
92 | O=C(CNc1ccc2c(c1)OC(F)(F)O2)N1CCc2sccc2C1 | -40% (inactive)
93 | Clc1ccc(OCCN2CCc3ccccc3C2)cc1 | 87.5% (active)
94 | COc1cc(NC(=O)C2(c3ccccc3)CC2)c(OC)cc1Cl | 16.5% (inactive)
95 | Cc1c(C(=O)NCc2ccco2)c(C2CC2)nn1-c1ccc(Cl)c(Cl)c1 | 91% (active)
96 | O=S(=O)(Nc1ccc2c(c1)OC1(CCCC1)O2)c1cccs1 | 27% (inactive)
97 | Oc1cccc(OCc2cccc(C(F)(F)F)c2)c1 | 89.2% (active)
98 | O=C(C=Cc1ccc2c(c1)OCO2)c1ccc(Br)cc1 | -39.3% (inactive)
99 | COc1ccc(-c2cnc(CN(C)c3ccccc3F)o2)cc1 | 83.9% (active)
100 | Cc1nnsc1C(=O)Nc1ccc(C(=O)OC2CCCC2)cc1 | -6.8% (inactive)
101 | CC(C)c1cnc(COc2ccc(Br)nc2)o1 | 38.6% (inactive)
102 | O=c1ccc(-c2ccc(F)cc2)nn1Cc1ccc(C(F)(F)F)cc1 | 20% (inactive)
